From PubChem BioAssay (NCI)
Compounds without any hit were thinned out: in the full panel of roughly 79,000, 15% have a hit. Values without a mark were called inactive. Calls of active or inactive are those of the source. Cut-off read from the data, not from the text of the source: active = growth inhibition above about 70%; inactive = the rest.

How the values were obtained:
[1] = NCI Yeast Anticancer Drug Screen. Data for the rad50 strain (AID 155);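 note: 0% = growth of vehicle-only cultures of the same strain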; conditions: S. cerevisiae rad50 strain growth inhibition; at 50.0 µM; stronger effect = higher value
Outline: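 Relative growth inhibition (compound vs vehicle) was measured in yeast with a defined repair-gene alteration.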

[2] = NCI Yeast Anticancer Drug Screen. Data for the mec2-1 strain (AID 157); conditions: S. cerevisiae mec2-1 strain, at 50.0 µM, stronger effect = higher value
Outline: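 mec2-1 yeast strain, carrying an alteration in DNA damage repair or cell cycle control, was exposed to compounds; growth inhibition was measured relative to vehicle-treated controls.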

[3] = NCI Yeast Anticancer Drug Screen. Data for the sgs1 mgt1 strain (AID 161);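 note: 0% = growth of cultures given vehicle only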; conditions: S. cerevisiae sgs1 mgt1 strain, at 50.0 µM, stronger effect = higher value
Outline: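 This yeast growth screen uses a strain with defined DNA-repair lesions; compound-treated growth is compared with vehicle-treated growth.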

[4] = NCI Yeast Anticancer Drug Screen. Data for the cln2 rad14 strain (AID 165);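 note: 0% = growth equal to vehicle treated cultures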; conditions: S. cerevisiae cln2 rad14 strain, at 50.0 µM, stronger effect = higher value
Outline: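 Yeast carrying cln2 and rad14 alterations (cell cycle control and DNA damage repair) were exposed to compounds. Growth inhibition was measured against vehicle-treated controls.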

[5] = NCI Yeast Anticancer Drug Screen. Data for the mlh1 rad18 strain (AID 175); conditions: S. cerevisiae mlh1 rad18 strain growth inhibition; at 50.0 µM; stronger effect = higher value
Outline: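 Growth inhibition of the yeast strain was measured after compound exposure and expressed relative to vehicle-treated controls. The strain carries defined defects in DNA damage repair.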

[6] = NCI Yeast Anticancer Drug Screen. Data for the bub3 strain (AID 167); conditions: S. cerevisiae bub3 mutant strain, at 50.0 µM, stronger effect = higher value
Outline: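 Screening used yeast with an engineered genetic alteration affecting cell cycle control. Compound-exposed cultures were compared with vehicle cultures, and reduced growth was taken as inhibition.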

SMILES | growth inhibition [1] | growth inhibition [2] | growth inhibition [3] [%] | growth inhibition [4] | growth inhibition [5] | growth inhibition [6]
COC(=O)C(=O)C(C(=O)C(=O)Nc1ccccc1C(C)=O)c1nc2ccc(C(=O)c3ccccc3)cc2[nH]c1=O (stereo not drawn) | 25.9% | -6.6% | 33.6 | 28.6% | 24.5% | 
CN1C2CCC1CC(OC(=O)C(O)c1ccccc1)C2 (stereo not drawn) | 9.3% | -3.75% | -27.9 |  | 7.45% | -35.8%
Cc1nc(-[n+]2nc(-c3ccccc3)nn2-c2ccccc2)sc1C | 3.3% | -15.2% | -18.9 |  | 7.4% | -26.8%
Cc1ccc(/C=N/Nc2nc3ccccc3s2)s1 | -24.5% | -4% | -9.55 |  | -11.2% | -12.1%
CC(C)=CCc1c(OC(=O)c2c(C)cc(O)cc2O)cc(CO)c(CO)c1O | 5.1% | 11.4% | 30.4 |  | -54.9% | 8.65%
O=C(/C=C(\[O-])c1ccccc1)CCCCCCC(=O)/C=C(\[O-])c1ccccc1.O=C(/C=C(\[O-])c1ccccc1)CCCCCCC(=O)/C=C(\[O-])c1ccccc1.O=C(/C=C(\[O-])c1ccccc1)CCCCCCC(=O)/C=C(\[O-])c1ccccc1.[La+3].[La+3] | -2.3% | -8.75% | 5.5 |  | -10.1% | 12.3%
NC(=S)NS(=O)(=O)c1ccc(N)cc1 | -24.6% | -38.2% | -6 | 4.35% | 8.3% | 
O=C(O)CCNC(=O)c1ccccc1 | -6.2% | -7.4% | -20 |  | -12.8% | 7.95%
NC(N)=Nc1ccc(CC(N)C(=O)O)cc1 (stereo not drawn) | -0.5% | -18.8% | -13.4 | 15.2% | -25.6% | 
COC(=O)c1cnn2c1n[n+]([O-])c1ccccc12 | -36.3% | -36% | -33.1 |  | -8% | -37%
Cc1ccc2c(sc(-c3ccc4c(c3)sc(-c3ccc5c(c3)sc(-c3ccc(N(C)C)cc3)[n+]5C)[n+]4C)[n+]2C)c1S(=O)(=O)O (tested in a mixture with another compound) | 27.7% | 22.3% | 46.4 | 40.1% | 70.4% (active) | 
C=C1C(=O)OC2CC(C)C3(O)CCC(=O)C3(C)CC12 (stereo not drawn) | -14.8% | -24.9% | -5.2 |  |  | -18.4%
COC(=O)C1CCC(=O)N1CN(C(C)=O)c1cccc(O)c1 (stereo not drawn) | 5.8% | 3.3% | 0.2 | 9.75% | -52.3% | 
COc1ccc(/C=c2\[nH]c3nc(=O)c(N4CCOCC4)c(N)n3c2=O)cc1 | 0.9% | -19.4% | 1.6 |  |  | -26.1%
O=C(/C=C/c1ccccc1)Nc1ccccc1 | 12.9% | -21% | 6.35 |  | 35.6% | 7.05%
CC(C)=CC(O)C/C(C)=C/CC/C(C)=C/CCC1(C)C(CCCO)/C(=C(/C)C=O)CCC1(C)O (stereo not drawn) | 18.9% | 4.75% | 10.2 |  |  | 4.6%
CC1(C)C2CCC1(CS(=O)(=O)O)C(=O)C2 (stereo not drawn) | -14% | -6.6% | -12.4 |  | -1.2% | -4.65%
COc1cc2c(cc1C1COc3cc4occc4cc3C1=O)OCO2 (stereo not drawn) | 5.15% | -33.8% | 4.05 | 6.8% | -25.6% | 
C[N+](C)(CCNC(=O)c1cccc2cc3ccccc3nc12)Cc1ccc([N+](=O)[O-])s1 | -13.4% | -37.2% | -12.7 |  | -36.7% | -40%
CC(C)CCCC(C)[C@H]1CC[C@H]2[C@@H]3CC[C@H]4C[C@@H](CCC=C(c5cc(Cl)c(O)c(C(=O)O)c5)c5cc(Cl)c(O)c(C(=O)O)c5)CC[C@]4(C)[C@H]3CC[C@]12C (stereo partly drawn) (tested in a mixture with another compound) | 0.95% | 22.4% | 3.45 | -8.4% | 51.2% | 
COc1cc(N(CCC#N)CCC#N)ccc1/C(N=Nc1ccc(Cl)cc1)=N/NC(=O)c1cc(Br)ccc1O | 7.6% | -7.45% | -6.45 | 7.2% | 52% | 
C[C@@H]1CC[C@H]2C(C)(C)[C@H]3C[C@@]12CC[C@@]3(C)O | 21.9% | -16.9% | 12.8 | 14.1% | -18.6% | 

SMILES | growth inhibition [1] | growth inhibition [2] | growth inhibition [3] [%] | growth inhibition [4] | growth inhibition [5] | growth inhibition [6]
CC(=O)[C-](C(C)=O)c1ccccc1.CC(=O)[C-](C(C)=O)c1ccccc1.CC(=O)[C-](C(C)=O)c1ccccc1.[Cl-].[Zr+4] | 27.4% | 28.8% | 0.35 |  | 1.65% | 14.8%
C=C1CCN(c2ccccc2)C1=O | 5.3% | -2.6% | -5.15 |  | -4.55% | -5.05%
CCOc1cc2c(cc1O)C=C[C@@H]1[C@@H]2CC[C@]2(C)[C@@H](O)CC[C@@H]12 | 33.8% | 2.15% | 53.8 | 26.7% | 25.7% | 
CC(C)C1OC(N)=C(C#N)C1(C#N)C#N (stereo not drawn) | 8.9% | 27% | -7.35 | -11.8% | -38.6% | 
N#CC(=S)Nc1ccc(F)cc1 | 20.2% | 26.1% | 30.7 | -17.8% | -5.8% | 
Cc1ccc(/C=N/Nc2nncc3ccccc23)s1 | 14.8% | 16.1% | 16.7 |  | 38.5% | 21.7%
CC(=N/N=C/c1ccccn1)/C(C)=N/N=C(C)/C(C)=N/N=C(C)/C(C)=N/N=C(C)/C(C)=N\N=C\c1ccccn1 | 24.1% | 21.9% | 4.05 | 16.7% | -21.6% | 
CO/C(N)=C(\C#N)N=Cc1ccc2ccccc2c1 | 30.9% | 14.3% | 13.6 |  | 40.5% | 16.7%
C=C1CC2(C)CCC(OC(=O)C3(C)OC3C)C(C)(OC(C)=O)C2CC1=C(C)C (stereo not drawn) | 7.7% | -36.8% |  | 16.2% | -55% | -4.85%
Cc1ccc(F)cc1NC(=O)O/N=C(\Cl)C(C)C | -17.9% | -31.9% | -5.7 |  | 55.6% | 4.85%
Cc1ccc(C)c(NC(=O)/C(=N\N)C(c2cnc3ccc([N+](=O)[O-])cc3n2)[N+](=O)[O-])c1 (stereo not drawn) | 42.5% | 27.2% | 6.75 |  | 28.6% | 
C=C(C)C(=O)OC1CC2(C)OC(=CC2=O)C(C)CC2OC(=O)C(=C)C12 (stereo not drawn) | 13.1% | 18.1% |  | 25.2% | -34.6% | 33.5%
C=C1C2CCC3C4(C)CCCC(C)(C(=O)O)C4CCC3(C2)C1OC(=O)/C(C)=C/C (stereo not drawn) | 22.4% | 4.85% | -7.05 |  | -59.4% | 0.75%
Cc1cc(N(CCC#N)CCC#N)ccc1/C=N/NC(=O)c1cc(Cl)ccc1O | -1.8% | -18.3% | -40.8 |  | -32% | 
COc1cc2oc3c(c(=O)c2c(O)c1/C=C/C(C)C)CCC(C)(C)Oc1cc(O)ccc1-3 | 22.6% | 11.1% | 49 |  | -26.4% | 
CC(=Nc1ccncc1)C(C)=Nc1ccncc1 | 89.7% (active) | 93.6% (active) |  | 88.8% (active) |  | 89.8% (active)
N#CCCOc1ccccc1 | -1.3% | -26% |  | 15.9% | -8.5% | -30.6%
COc1ccc(/C=C2/NC(=S)N=C2Cl)cc1 | -6.9% | -21.8% | 4.3 |  | -29% | 18.1%
O=c1c2ccccc2nc(-c2ccccc2)n1/N=C/c1ccccc1[N+](=O)[O-] | 18.2% | 1% |  | 8.35% | -56.2% | 18.4%
O=C1c2ccccc2-c2c1c1ccccc1c(=O)n2CCO | 76.8% (active) | 43.7% |  | 60.6% | 62.8% | 51.9%
Cc1ccc(/C=N/Nc2cnccn2)s1 | -30.9% | -25.2% | -30.9 |  | -9.3% | -41.2%
